Experimental data from the supplement of paper PMC13380429.

System: Vero E6 infected with SARS-CoV-2
Test: inhibition of SARS-CoV-2 cytopathic effect; higher = more antiviral protection, active = above 15
Conditions: 48 h

Measured: inhibition of SARS-CoV-2 cytopathic effect

O=C(O)C1=CCCN(CCOC(c2ccc(C(F)(F)F)cc2)c2ccc(C(F)(F)F)cc2)C1
inactive: 1 nM 0.02% | 8.33 nM 0.95% | 100 nM -2.81% | 833.33 nM 1.77% | 10000 nM 0.32%

CNCCC=C1c2ccccc2C=Cc2ccccc21 [norcyclobenzaprine]
inactive: 1 nM -0.66% | 8.33 nM 3.83% | 100 nM -2.37% | 833.33 nM -0.19% | 10000 nM -7.92%

CC1(C)O[C@@H]2C[C@H]3[C@@H]4CCC5=CC(=O)C=C[C@]5(C)[C@@]4(F)[C@@H](O)C[C@]3(C)[C@]2(C(=O)CO)O1
inactive: 1 nM 0.1% | 8.33 nM -0.04% | 100 nM 1.38% | 833.33 nM 1.4% | 10000 nM -0.1%
